Reference: paper PMC5540273 (PLoS ONE, 2017)

Experiments:
Conditions in all cases: concentration: 1 μM,replicates: in singlicate; n = 1
[1] = tested on: T1, HASPIN
T1 construct: gene GSG2

[2] = tested on: HCK
[3] = tested on: HIPK1
[4] = tested on: HIPK2
[5] = tested on: HIPK3
[6] = tested on: HIPK4
[7] = tested on: HPK1
[8] = tested on: HUNK
[9] = tested on: ICK
[10] = tested on: IGF1R
[11] = tested on: T2, IKK-alpha
T2 construct: gene CHUK

[12] = tested on: T3, IKK-beta
T3 construct: gene IKBKB

[13] = tested on: T4, IKK-epsilon
T4 construct: gene IKBKE

[14] = tested on: INSRR
[15] = tested on: INSR
[16] = tested on: IRAK1
[17] = tested on: IRAK3
[18] = tested on: IRAK4
[19] = tested on: ITK
[20] = tested on: JAK1(JH1domain-catalytic)
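Further: KINOMEscan kinase panel screen.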

SMILES | %Inh [1] [%] | %Inh [2] [%] | %Inh [3] [%] | %Inh [4] [%] | %Inh [5] [%] | %Inh [6] [%] | %Inh [7] [%] | %Inh [8] [%] | %Inh [9] [%] | %Inh [10] [%] | %Inh [11] [%] | %Inh [12] [%] | %Inh [13] [%] | %Inh [14] [%] | %Inh [15] [%] | %Inh [16] [%] | %Inh [17] [%] | %Inh [18] [%] | %Inh [19] [%] | %Inh [20] [%]
Cc1ccc(C(=O)Nc2ccc(Oc3ccc4nc(NC(=O)C5CC5)cn4c3)c(F)c2)c(=O)n1-c1ccccc1 | 0 | 96.6 | 29 | 0 | 0 | 72 | 56 | 22 | 0 | 0 | 61 | 56 | 0 | 0 | 0 | 0 | 44 | 0 | 57 | 14
Cn1ccc2ncnc(Oc3ccc(NC(=O)Nc4ccnc(C(F)(F)F)c4)c(Cl)c3)c21 | 9 | 0 | 35 | 0 | 0 | 0 | 0 | 8 | 0 | 2 | 46 | 13 | 0 | 3 | 5 | 14 | 0 | 12 | 0 | 1
O=C(Nc1ccc(Oc2ccc3nc(NC(=O)C4CC4)cn3n2)c(F)c1)c1cccn(-c2ccccc2)c1=O | 0 | 71 | 40 | 0 | 0 | 20 | 11 | 6 | 0 | 0 | 0 | 0 | 0 | 0 | 0 | 0 | 0 | 0 | 1 | 8
CN1CCN(CCCNc2nccc(-c3c(-c4ccc(F)cc4)nn4cc(C(N)=O)ccc34)n2)CC1 [GW622475] | 0 | 8 | 5 | 0 | 27 | 0 | 13 | 6 | 12 | 0 | 0 | 0 | 39 | 0 | 2 | 29 | 0 | 11 | 10 | 5
NC(=O)c1ccc(-c2cc3ncnc(SCC(=O)O)c3s2)cc1 | 0 | 13 | 94.8 | 96.1 | 92 | 79 | 2 | 0 | 10 | 0 | 0 | 0 | 0 | 0 | 0 | 70 | 9 | 0 | 0 | 0
c1ccc(Oc2ccc(Nc3ccnc4ccc(-c5ccccn5)cc34)cc2)cc1 [GW407034] | 0 | 71 | 0 | 0 | 0 | 0 | 25 | 0 | 16 | 5 | 9 | 14 | 11 | 0 | 5 | 22 | 13 | 25 | 13 | 22
C[C@@H](Oc1cc(-n2cnc3cc(-c4ccncc4)ccc32)sc1C(N)=O)c1ccccc1Cl [GSK479719] | 75 | 9 | 0 | 0 | 15 | 24 | 72 | 0 | 4 | 14 | 37 | 50 | 0 | 0 | 0 | 48 | 0 | 26 | 11 | 0
COC(=O)Nc1nc2cc(Oc3ccc(NC(=O)Nc4cc(C(F)(F)F)ccc4Cl)cc3)ccc2[nH]1.Cl [GW697465] | 13 | 0 | 0 | 0 | 3 | 86 | 63 | 17 | 0 | 0 | 35 | 16 | 0 | 0 | 0 | 23 | 0 | 8 | 12 | 21
C[C@@H]1CNc2c(sc3ccc4nc(-c5ccc(O)cc5)ccc4c23)C(=O)N1 | 48 | 35 | 41 | 46 | 21 | 0 | 6 | 5 | 0 | 0 | 27 | 24 | 14 | 0 | 7 | 97.1 | 14 | 14 | 3 | 0
Nc1nccc(-c2ccc3c(N)n[nH]c3c2)n1 [GSK1034945] | 90.5 | 0 | 0 | 0 | 34 | 34 | 52 | 0 | 0 | 0 | 76 | 53 | 18 | 0 | 0 | 45 | 33 | 23 | 14 | 0
COc1cccc(C2=C(Nc3cccc(Cl)c3)C(=O)NC2=O)c1 [SB-341556] | 0 | 0 | 19 | 0 | 33 | 0 | 47 | 0 | 33 | 7 | 39 | 47 | 0 | 0 | 13 | 46 | 0 | 52 | 13 | 7
Cn1ccc2ncnc(Oc3ccc(NC(=O)Nc4cnn(C(C)(C)C)c4)c(Cl)c3)c21 | 35 | 33 | 26 | 16 | 0 | 1 | 5 | 0 | 0 | 25 | 29 | 17 | 10 | 3 | 11 | 43 | 0 | 20 | 2 | 6
Cc1cccc2c(-c3ccncc3)c(-c3ccc(F)cc3)nn12.Cl [GW461487] | 2 | 0 | 0 | 0 | 19 | 0 | 28 | 5 | 0 | 0 | 0 | 0 | 21 | 0 | 0 | 9 | 0 | 0 | 5 | 8
CNC(=O)c1ccccc1Nc1nc(Nc2cccc(CS(C)(=O)=O)c2)ncc1C.O=CO [GSK1520489] | 52 | 99.2 | 93.5 | 88 | 92.7 | 97.2 | 96.8 | 0 | 20 | 90.7 | 61 | 37 | 73 | 92.6 | 96 | 99.7 | 98.3 | 98.1 | 100 | 84
CS(=O)(=O)Nc1ccc(-c2ccnc3[nH]ccc23)cc1 [GSK993273] | 78 | 0 | 56 | 8 | 73 | 34 | 38 | 0 | 6 | 2 | 89 | 99.1 | 34 | 0 | 0 | 61 | 49 | 24 | 13 | 70
O=C1NCCc2[nH]c(-c3ccncc3)cc21 | 100 | 20 | 91.5 | 97.2 | 95.5 | – | 7 | 0 | 29 | 0 | 88 | 40 | 2 | 0 | 8 | 98.6 | 0 | 0 | 0 | 6
C[C@@H]1CNc2c(sc3ccc4nc(-c5ccncc5)ccc4c23)C(=O)N1 | 70 | 21 | 37 | 3 | 4 | 0 | 0 | 7 | 0 | 0 | 14 | 0 | 0 | 0 | 0 | 78 | 42 | 0 | 0 | 0
